Consider six molecules from PubChem BioAssay (NCATS).

Structures are written as SMILES. “And” between values parts separate entries of the source, which are not always exact repeats. Identical values can stand only once. Unmarked numbers belong to inactive results. Results filed as inconclusive are left out. The source made the active and inactive calls. Unless noted, the call rests on the fitted dose curve; in most records, active means well fitted curve in the direction sought with a large enough effect; inconclusive means small, poorly fitted or top-dose-only effect, or another doubt; inactive means no such curve, though single readings can be large; an effect the other way counts as inactive or inconclusive.

Assay [1] concerns the target Cytochrome P450 3A4 (Homo sapiens) (UniProt P08684). The assay is described as follows: qHTS Assay for Inhibitors and Substrates of Cytochrome P450 3A4 (AID 884). Further: series mostly up to about 57 µM; on the % scale 0 is the no-effect control and ±100 the full control effect; nearly all actives have a fitted effect of over 50% in size. Put shortly: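 20 nM human CYP3A4 with 25 uM Luciferin-PPXE (at KM) in 200 mM KPO4, preincubated 10 min with compound; NADPH regeneration started a 60 min RT reaction. Luciferin detected by luminescence, normalized to 57 uM ketoconazole as full inhibition.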
For orientation: qHTS replaces the single test concentration by a dilution series.

A short description of assay [2]: MultiTox-Fluor Cytotoxicity Assay - LYMP1-001 - Live Cells (AID 947).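 Further: 0% = DMSO only and full inhibition = tetraoctylammonium bromide control.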
The nature of assay [3]: Cell Viability - LYMP2-004 (AID 966).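 Further: plate controls were DMSO only for no effect and tetraoctylammonium bromide control for full effect; nearly all actives have a fitted effect of over 65% in size.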 Put shortly: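 Acute toxicity is scored as a concentration-dependent drop in intracellular ATP, quantified by luciferase luminescence, in human lymphoblastoid cells exposed to compound for 24 hr. AC50 derives from Hill-equation modelling.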
The nature of assay [4]: Cell Viability - LYMP2-009 (AID 968).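 Further: series mostly up to about 92 µM; cells exposed to compound for 24 h at 37 °C; 0% = DMSO alone and the full-kill end = tetraoctylammonium bromide at 92 µM; nearly all actives have a fitted effect of over 55% in size.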
Assay [5] is described as follows: Cell Viability - LYMP2-010 (AID 981).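 Further: cells exposed to compound for 24 hours at 37 °C; nearly all actives have a fitted effect of over 55% in size.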 Further: potency means the concentration at half of the fitted maximal effect. The essentials: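 Acute toxicity is scored as a concentration-dependent loss of cellular ATP in human lymphoblastoid cells after 24 hr compound exposure in complete medium. Tetraoctylammonium bromide is the positive control.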
Assay [6] in a line: Cell Viability - LYMP2-012 (AID 982).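 Further: cellular ATP by luciferase luminescence where a drop means cytotoxicity; cells exposed to compound for one day before reading; 0% = DMSO only and full loss = 92 µM tetraoctylammonium bromide; nearly all actives have a fitted effect of over 55% in size.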
The target of assay [7] is Estrogen receptor (Homo sapiens) (UniProt P03372). The assay is described as follows: qHTS assay for small molecule antagonists of estrogen receptor alpha signaling (AID 588513; active means well fitted curve in the direction sought with a large enough effect in the signal ratio, with a control signal flat, not every such curve was filed as active; the % refers to the signal ratio; further: on the % scale 0 is the no-effect control and ±100 the full control effect). The essentials:
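Fluorescence from CCF4 substrate after 2 h at room temperature gave reporter activity; cells had been exposed to compound and 0.5nM 17-beta-estradiol for 18 h at 37 C. Hill-equation fitting yielded IC50 and maximal response.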

Assay [8] shares this target. Put plainly: qHTS assay for small molecule agonists of estrogen receptor alpha signaling (AID 588514; calls by dose curve;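 further: 0% = vehicle only and 100% = reference agonist; nearly all actives have a fitted effect of over 70% in size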). The essentials:
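Reporter-gene assay. […] controls beta-lactamase in HEK 293 GripTite cells; after 18 hrs with compound, CCF4 substrate is added for 2 hrs and fluorescence is read.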

For assay [9], the target named is Glucocorticoid receptor (Homo sapiens) (UniProt P04150). The assay is described as follows: qHTS assay for small molecule agonists of glucocorticoid receptor signaling (AID 588532; active means well fitted curve in the direction sought with a large enough effect in the signal ratio, with a control signal flat; the % refers to the signal ratio;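 further: 100% = dexamethasone at 0.1 µM and 0% = DMSO only wells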). Conditions: HeLa MMTV-bla, beta-lactamase ratio, agonist, 18 h; hits give high values; percent of dexamethasone control, DMSO zero. The essentials:
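MMTV-bla HeLa beta-lactamase reporter cells in 1% charcoal/dextran FBS medium, compounds up to 92 uM for 18 h at 37 C, CCF4 readout; normalized to 0.1 uM dexamethasone (100%), EC50 and efficacy from Hill fits.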

Assay [10] shares this target. Put plainly: qHTS assay for small molecule antagonists of glucocorticoid receptor signaling (AID 588533; active means well fitted inhibition curve with a large enough effect in the signal ratio, with a control signal flat, not every such curve was filed as active; the % refers to the signal ratio;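 further: cells stimulated with 2 nM dexamethasone as agonist; on the % scale 0 is the no-effect control and ±100 the full control effect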). Put shortly:
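Antagonist-mode qHTS: compound titrations added to GRE-bla HeLa cells, then dexamethasone 2 nM final; 18 h, 37 C. CCF4 FRET fluorescence normalized to dexamethasone and DMSO; IC50 from Hill fit.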

Assay [11] has as its target Peroxisome proliferator-activated receptor delta (Homo sapiens) (UniProt Q03181). The assay is described as follows: qHTS assay for small molecule agonists of peroxisome proliferator-activated receptor delta signaling (AID 588534; calls by dose curve;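 further: 0% = DMSO basal wells and 100% = positive control agonist at 10 µM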). The essentials:
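Reporter cells were plated and held 5 hrs at 37 C before compounds were added. After 18 hrs at 37 C, CCF4 dye was loaded for 2 hrs at RT and fluorescence measured.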

The target in assay [12] is Thyroid hormone receptor beta (Homo sapiens) (UniProt P10828). The assay is described as follows: qHTS assay for small molecule agonists of thyroid hormone receptor beta signaling (AID 588545; calls by dose curve). Put shortly:
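Agonist-mode beta-lactamase reporter assay, HEK 293 cells, 2% charcoal/dextran FBS; cells plated 4 hrs, compound 18 hrs at 37 C, CCF4 2 hrs RT. Normalized to 10 nM T3 (100%) and DMSO (0%); Hill fit gives EC50, efficacy.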

The target is the same in assay [13]. Put plainly: qHTS assay for small molecule antagonists of thyroid hormone receptor beta signaling (AID 588547; active means well fitted inhibition curve with a large enough effect in the signal ratio, with a control signal flat, not every such curve was filed as active; the % refers to the signal ratio;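 further: cells stimulated with 0.4 nM T3 agonist during compound exposure; series mostly up to about 77 µM; on the % scale 0 is the no-effect control and ±100 the full control effect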). Conditions: TR-UAS-bla HEK293, beta-lactamase ratio, antagonist mode, 18 h. The essentials:
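TR-UAS-bla GripTite HEK293 cells in 2% charcoal/dextran FBS medium; compounds 0.59 nM to 92 uM with T3 at 0.4nM final, 18 h at 37 C. Beta-lactamase read by CCF4 fluorescence (460/530 nm); Hill fits gave IC50 and efficacy.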

Assay [14] deals with Voltage-gated inwardly rectifying potassium channel KCNH2 (Homo sapiens) (UniProt Q12809). Put plainly: qHTS Assay for Small Molecule Inhibitors of the Human hERG Channel Activity (AID 588834).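 Further: top concentration of the series differs between compounds; on the % scale 0 is the no-effect control and ±100 the full control effect; lower thallium flux fluorescence means stronger hERG block; nearly all actives have a fitted effect of over 50% in size.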 Put shortly: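 hERG-BacMam U2OS, 2000 cells/well; 0.7X FluxOR loading 1 hr RT dark; cpd ~10 min 37 °C; stim buffer; FDSS fluorescence 2 min @ 1 s; AC50 Hill fit.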
Assay [15] is described as follows: qHTS assay for small molecule activators of the p53 signaling pathway (AID 651743; active means well fitted activation curve with a large enough effect in the signal ratio, not every such curve was filed as active; the % refers to the signal ratio; further: series mostly up to about 92 µM; % of control where 0% means no effect). Conditions: HCT-116 p53RE-bla, beta-lactamase FRET ratio, 16 h; activation: hits give high values. Put shortly:
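HCT-116 p53RE-bla, 4,000 cells/well; 5 h settle; cpd/DMSO 16 h, 37 C; LiveBLAzer B/G 2 h RT; fluorescence intensity.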

Assay [16] concerns the target Nuclear receptor ROR-gamma (Homo sapiens) (UniProt P51449). The assay is described as follows: qHTS assay for small molecule antagonists of the retinoid-related orphan receptor gamma (ROR-gamma) signaling pathway (AID 651802). Further: nearly all actives have a fitted effect of over 60% in size. Further: potency means the concentration at half of the fitted maximal effect. The essentials:
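Antagonism is scored as a fall in luminescence from a RORE-luciferase reporter in CHO cells expressing ROR under a TET-inducible promoter, measured 16hr after doxycycline induction in the presence of compound.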

Assay [17] is described as follows: qHTS assay for small molecule antagonists of the retinoid-related orphan receptor gamma (ROR-gamma) signaling pathway - cell viability counter screen (AID 720652; active means well fitted curve in the direction sought with a large enough effect in the repeat runs; an effect the other way counts as inactive or inconclusive;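 further: series mostly up to about 92 µM; compound exposure lasted 16 hr before ATP read; on the % scale 0 is the no-effect control and ±100 the full control effect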). Put shortly: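 Cytotoxicity is quantified via intracellular ATP (CellTiter-Glo luminescence) in doxycycline-induced CHO ROR response element-luciferase reporter cells treated with compound for 16 hr at 37 C, 5% CO2.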

For assay [18], the target named is Nuclear receptor subfamily 1 group I member 2 (Rattus norvegicus) (UniProt Q9R1A7). Put plainly: qHTS assay for small molecule activators of the rat pregnane X receptor (rPXR) signaling pathway (AID 651751; call rule not given here; further: 0% is about no effect). Conditions: rPXR reporter cells, luciferase (One-Glo), 24 h.
Assay [19] in a line: qHTS assay for small molecule activators of the human pregnane X receptor (PXR) signaling pathway (AID 720659; call rule not given here; further: 0% is about no effect).
In assay [20] the target is Peroxisome proliferator-activated receptor gamma (Homo sapiens) (UniProt P37231). The assay is described as follows: qHTS assay for small molecule agonists of peroxisome proliferator-activated receptor gamma signaling (AID 588536; active means well fitted curve in the direction sought with a large enough effect in the signal ratio, with a control signal flat, not every such curve was filed as active; the % refers to the signal ratio;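 further: 0% = DMSO basal wells and 100% = rosiglitazone at 2 µM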). Put shortly: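 HEK293 UAS-bla reporter line, 1% charcoal/dextran FBS; titration, 16 h, 37 C; CCF4 loading 2 h RT; fluorescence 460/530 nm. Normalized to rosiglitazone 2 uM = 100%, DMSO = 0%.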
Chain of Peroxisome proliferator-activated receptor gamma (Homo sapiens) (P37231 whole entry, looked up): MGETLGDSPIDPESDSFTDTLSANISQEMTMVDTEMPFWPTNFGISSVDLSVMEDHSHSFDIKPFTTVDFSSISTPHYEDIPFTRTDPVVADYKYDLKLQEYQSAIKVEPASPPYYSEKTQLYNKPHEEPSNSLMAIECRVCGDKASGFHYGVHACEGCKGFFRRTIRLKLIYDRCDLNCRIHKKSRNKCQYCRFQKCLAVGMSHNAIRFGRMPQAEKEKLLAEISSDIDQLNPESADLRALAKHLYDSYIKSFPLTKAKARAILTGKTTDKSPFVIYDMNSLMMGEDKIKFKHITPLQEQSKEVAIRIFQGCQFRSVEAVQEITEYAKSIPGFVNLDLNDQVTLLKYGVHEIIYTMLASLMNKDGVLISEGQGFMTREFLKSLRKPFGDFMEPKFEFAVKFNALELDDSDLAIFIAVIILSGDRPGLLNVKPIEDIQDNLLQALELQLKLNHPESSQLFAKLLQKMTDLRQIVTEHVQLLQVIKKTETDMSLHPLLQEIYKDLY

Chain of Glucocorticoid receptor (Homo sapiens) (P04150 whole entry, looked up): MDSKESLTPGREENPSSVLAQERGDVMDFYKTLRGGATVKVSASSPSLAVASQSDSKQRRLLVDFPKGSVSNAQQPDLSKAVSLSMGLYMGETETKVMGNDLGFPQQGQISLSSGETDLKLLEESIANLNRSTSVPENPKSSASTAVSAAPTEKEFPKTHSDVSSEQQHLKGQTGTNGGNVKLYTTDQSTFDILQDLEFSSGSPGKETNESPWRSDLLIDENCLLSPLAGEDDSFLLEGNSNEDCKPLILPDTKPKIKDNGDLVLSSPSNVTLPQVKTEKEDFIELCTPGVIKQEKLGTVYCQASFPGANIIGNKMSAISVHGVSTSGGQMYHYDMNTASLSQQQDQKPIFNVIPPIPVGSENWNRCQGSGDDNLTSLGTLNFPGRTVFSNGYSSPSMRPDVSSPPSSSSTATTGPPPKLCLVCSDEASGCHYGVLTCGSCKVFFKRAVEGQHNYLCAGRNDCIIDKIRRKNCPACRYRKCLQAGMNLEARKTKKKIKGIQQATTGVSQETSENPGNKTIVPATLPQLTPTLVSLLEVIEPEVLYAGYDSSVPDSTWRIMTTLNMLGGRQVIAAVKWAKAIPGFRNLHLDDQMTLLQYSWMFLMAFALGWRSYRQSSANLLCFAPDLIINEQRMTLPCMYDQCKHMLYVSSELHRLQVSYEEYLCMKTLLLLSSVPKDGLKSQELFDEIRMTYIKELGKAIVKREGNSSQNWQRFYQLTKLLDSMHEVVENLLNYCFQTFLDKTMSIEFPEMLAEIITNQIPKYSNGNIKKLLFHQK
Chain of Voltage-gated inwardly rectifying potassium channel KCNH2 (Homo sapiens) (Q12809 whole entry, looked up): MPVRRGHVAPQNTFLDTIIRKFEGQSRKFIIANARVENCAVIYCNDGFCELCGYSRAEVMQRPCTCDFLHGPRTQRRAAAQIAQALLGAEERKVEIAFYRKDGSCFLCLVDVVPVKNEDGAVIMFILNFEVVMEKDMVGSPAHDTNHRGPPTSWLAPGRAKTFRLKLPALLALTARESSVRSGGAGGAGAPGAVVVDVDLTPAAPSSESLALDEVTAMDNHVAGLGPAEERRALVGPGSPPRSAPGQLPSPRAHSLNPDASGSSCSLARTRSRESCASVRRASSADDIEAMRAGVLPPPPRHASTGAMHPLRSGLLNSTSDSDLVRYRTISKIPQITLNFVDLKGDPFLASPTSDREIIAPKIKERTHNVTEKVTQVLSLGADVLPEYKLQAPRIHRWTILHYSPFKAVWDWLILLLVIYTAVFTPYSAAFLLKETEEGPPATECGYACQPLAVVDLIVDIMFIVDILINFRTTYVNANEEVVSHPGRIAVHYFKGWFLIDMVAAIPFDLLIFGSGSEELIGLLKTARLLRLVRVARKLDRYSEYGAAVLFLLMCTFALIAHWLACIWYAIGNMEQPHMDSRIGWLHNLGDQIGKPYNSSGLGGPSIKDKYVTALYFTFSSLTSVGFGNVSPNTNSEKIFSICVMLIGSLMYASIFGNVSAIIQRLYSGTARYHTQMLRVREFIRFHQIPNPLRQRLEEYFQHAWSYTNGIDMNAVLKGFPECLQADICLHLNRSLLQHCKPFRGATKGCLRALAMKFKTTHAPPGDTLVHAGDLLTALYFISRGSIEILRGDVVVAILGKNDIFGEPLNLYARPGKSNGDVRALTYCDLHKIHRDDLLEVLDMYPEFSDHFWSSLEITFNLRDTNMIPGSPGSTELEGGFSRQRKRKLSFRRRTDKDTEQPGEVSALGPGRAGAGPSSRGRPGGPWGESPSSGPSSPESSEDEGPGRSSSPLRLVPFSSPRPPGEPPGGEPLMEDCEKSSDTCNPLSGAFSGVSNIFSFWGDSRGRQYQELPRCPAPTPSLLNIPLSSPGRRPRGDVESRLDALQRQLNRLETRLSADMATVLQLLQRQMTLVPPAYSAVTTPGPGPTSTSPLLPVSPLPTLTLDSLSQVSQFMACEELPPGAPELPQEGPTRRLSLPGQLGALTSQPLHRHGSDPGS
Chain of Nuclear receptor subfamily 1 group I member 2 (Rattus norvegicus) (Q9R1A7 whole entry, looked up): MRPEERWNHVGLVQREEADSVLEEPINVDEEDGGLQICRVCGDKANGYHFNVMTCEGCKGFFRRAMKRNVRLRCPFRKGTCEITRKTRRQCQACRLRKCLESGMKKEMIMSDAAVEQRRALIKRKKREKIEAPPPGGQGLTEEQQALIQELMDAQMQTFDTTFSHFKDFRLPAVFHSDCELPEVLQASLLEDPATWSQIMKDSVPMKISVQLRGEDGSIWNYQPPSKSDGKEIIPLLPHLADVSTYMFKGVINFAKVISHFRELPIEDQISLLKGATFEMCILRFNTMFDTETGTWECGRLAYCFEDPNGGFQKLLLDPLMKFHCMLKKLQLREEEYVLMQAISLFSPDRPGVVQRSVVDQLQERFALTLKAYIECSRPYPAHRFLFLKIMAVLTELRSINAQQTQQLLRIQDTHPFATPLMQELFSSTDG
Chain of Nuclear receptor ROR-gamma (Homo sapiens) (P51449 whole entry, looked up): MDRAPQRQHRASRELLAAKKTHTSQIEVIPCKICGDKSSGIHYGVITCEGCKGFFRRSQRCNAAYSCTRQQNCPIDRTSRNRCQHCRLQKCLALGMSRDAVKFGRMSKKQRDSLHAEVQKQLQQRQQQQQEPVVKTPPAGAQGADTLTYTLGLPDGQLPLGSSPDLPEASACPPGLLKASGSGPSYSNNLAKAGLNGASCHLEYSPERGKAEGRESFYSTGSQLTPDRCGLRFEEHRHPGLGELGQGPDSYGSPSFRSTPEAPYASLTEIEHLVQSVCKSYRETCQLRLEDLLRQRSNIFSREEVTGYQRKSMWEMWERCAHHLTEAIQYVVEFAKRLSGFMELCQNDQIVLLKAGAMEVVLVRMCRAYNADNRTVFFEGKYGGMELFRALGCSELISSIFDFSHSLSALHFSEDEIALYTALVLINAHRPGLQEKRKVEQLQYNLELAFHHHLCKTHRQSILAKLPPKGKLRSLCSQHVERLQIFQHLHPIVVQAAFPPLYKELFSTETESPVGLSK
Chain of Cytochrome P450 3A4 (Homo sapiens) (P08684 whole entry, looked up): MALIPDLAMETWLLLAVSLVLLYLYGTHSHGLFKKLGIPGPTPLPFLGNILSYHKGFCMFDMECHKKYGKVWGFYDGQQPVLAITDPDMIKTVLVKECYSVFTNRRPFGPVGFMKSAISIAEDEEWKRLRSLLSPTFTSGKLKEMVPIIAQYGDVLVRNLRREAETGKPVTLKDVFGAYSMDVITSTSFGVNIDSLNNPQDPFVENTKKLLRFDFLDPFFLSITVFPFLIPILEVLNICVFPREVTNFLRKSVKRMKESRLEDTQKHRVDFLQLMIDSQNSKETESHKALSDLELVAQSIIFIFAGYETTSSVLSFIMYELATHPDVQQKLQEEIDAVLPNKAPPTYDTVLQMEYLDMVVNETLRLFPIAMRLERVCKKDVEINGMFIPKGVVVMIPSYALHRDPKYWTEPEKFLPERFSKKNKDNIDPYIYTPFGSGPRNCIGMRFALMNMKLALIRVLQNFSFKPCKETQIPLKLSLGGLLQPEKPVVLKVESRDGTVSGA
Chain of Thyroid hormone receptor beta (Homo sapiens) (P10828 whole entry, looked up): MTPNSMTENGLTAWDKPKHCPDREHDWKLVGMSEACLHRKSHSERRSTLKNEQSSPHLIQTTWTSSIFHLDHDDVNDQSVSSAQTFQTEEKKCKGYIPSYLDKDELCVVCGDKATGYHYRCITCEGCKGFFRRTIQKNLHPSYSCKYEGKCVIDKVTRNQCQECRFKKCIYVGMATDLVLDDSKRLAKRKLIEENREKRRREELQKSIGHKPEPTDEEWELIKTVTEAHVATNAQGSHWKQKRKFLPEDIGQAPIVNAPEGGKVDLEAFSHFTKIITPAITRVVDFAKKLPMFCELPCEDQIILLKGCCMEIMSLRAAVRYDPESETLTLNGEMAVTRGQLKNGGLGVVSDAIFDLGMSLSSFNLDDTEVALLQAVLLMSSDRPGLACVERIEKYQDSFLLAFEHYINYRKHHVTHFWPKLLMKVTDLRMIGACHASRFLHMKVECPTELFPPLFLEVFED
Chain of Estrogen receptor (Homo sapiens) (P03372 whole entry, looked up): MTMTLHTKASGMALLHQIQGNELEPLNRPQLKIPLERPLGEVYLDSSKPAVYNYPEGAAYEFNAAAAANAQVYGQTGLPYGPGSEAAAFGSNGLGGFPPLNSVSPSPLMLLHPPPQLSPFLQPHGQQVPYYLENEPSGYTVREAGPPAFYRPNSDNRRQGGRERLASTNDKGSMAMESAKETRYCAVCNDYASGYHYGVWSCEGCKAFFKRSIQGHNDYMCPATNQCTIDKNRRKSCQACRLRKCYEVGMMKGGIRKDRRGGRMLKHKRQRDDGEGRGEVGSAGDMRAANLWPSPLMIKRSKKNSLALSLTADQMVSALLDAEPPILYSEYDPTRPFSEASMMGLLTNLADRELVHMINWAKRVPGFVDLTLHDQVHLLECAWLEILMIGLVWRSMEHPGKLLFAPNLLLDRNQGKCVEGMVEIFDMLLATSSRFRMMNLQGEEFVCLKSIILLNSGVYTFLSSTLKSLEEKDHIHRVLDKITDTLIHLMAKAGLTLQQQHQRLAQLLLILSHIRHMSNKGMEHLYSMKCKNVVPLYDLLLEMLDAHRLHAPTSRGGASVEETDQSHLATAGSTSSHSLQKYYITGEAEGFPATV

`ClC(Cl)(Cl)c1ccccc1`: the Potency entry in [1], in assay [2], in [3], in assay [4], in assay [5] and in [6] was “inactive” in each case. Moreover, the Potency result in [7], in assay [8], in [10], in [14], in [16] and in assay [17] was “inactive” throughout. The activation in assay [9] was -6.79% and 7.81%; in assay [15], -3.47% and -2.04%. The result in assay [11], in [12] and in [19] was inactive. For the same molecule, the activity change % (negative = inhibition) in [13] was -2.31% and -2.68%. Also, the max response in assay [18] was 1.62% and -4.94%.

For `CC(C)(OO)c1ccccc1`, the Potency result in [1], in assay [7], in assay [10] and in [14] was “inactive” each time. Further, the Potency was 25.1 µM (active) in [5] and 42.2 µM (active) in assay [16]. In addition, the activation in assay [9] was 1.9% and -7.5%; in [15] it was 0.437% and -4.93%. For the same molecule, the call in [11], in assay [20], in assay [12] and in assay [19] was inactive. Besides, the activity change % (negative = inhibition) in assay [13] was 14.1% and -10.7%. In [18], the max response was 7.13% and -0.342%.

Turning to `ClCBr`, the Potency entry in assay [1], in assay [2], in assay [3], in assay [7], in [8] and in assay [10] was “inactive” each time. The Potency result in [14], in assay [16] and in assay [17] was “inactive” throughout. Further, the activation in assay [9] was -4.32%. In addition, the molecule was classed as inactive in assay [11], in [20], in [12] and in assay [19]. In addition, the activity change % (negative = inhibition) in assay [13] is 5.81%. The max response in assay [18] is 0.745%.

For `BrCCBr`, the Potency result in assay [1], in [3], in assay [4], in [5], in assay [6] and in assay [7] was “inactive” each time. Further, the Potency result in assay [8], in assay [10], in assay [14], in assay [16] and in assay [17] was “inactive” throughout. Further, the activation in assay [9] was 2.21% and 1.87%; in assay [15], -3.11% and 0.969%. Also, the molecule was classed as inactive in [11], in assay [20], in assay [12] and in assay [19]. Also, the activity change % (negative = inhibition) in assay [13] was -9.28%. Further, in assay [18], the max response is 2.8% and -1.13%.

On to `CC(Cl)Cl`, for which the Potency entry in assay [1], in [2], in assay [3], in assay [4], in [5] and in assay [6] was “inactive” each time. Further, the Potency entry in assay [7], in assay [8], in assay [10], in assay [14], in [16] and in [17] was “inactive” in each case. For the same molecule, the activation was -9.28% in assay [9] and -4.47% in [15]. Further, the outcome in [11], in assay [20] and in [19] was inactive. Also, in assay [13], the activity change % (negative = inhibition) is -1.63%. Besides, the max response in assay [18] is -1.43%.

As for `CC(C)(C)OO`, the Potency entry in [2], in assay [3], in assay [4], in assay [5], in [6] and in assay [14] was “inactive” in each case. Further, the Potency result in assay [16] and in assay [17] was “inactive” in each case. The molecule was called inactive in assay [11], in [20], in assay [12] and in assay [19]. For the same molecule, the activity change % (negative = inhibition) in [13] was 4.81% and -2.74%. Also, the activation in [15] is 0.296%. Moreover, the max response in assay [18] was 1.05% and -0.992%.
